From PubChem BioAssay
In the library only some 5.3% were active in any assay of this set; here they are far more common.
Tau fibril ThT – tau fibrillization inhibition (ThT binding) | hit rate 2.1% among 270,000 | Potency, µM (series often up to 57.4 µM), for the others: top-dose activity, negative = inhibition, hits mostly inhibitors | recombinant tau K18 P301L, heparin-induced fibrillization, ThT fluorescence; further: potency means the concentration at half of the fitted maximal effect; nearly all actives have a fitted effect of over 55% in size
Target sequence (P10636 561-689 P618L limits assumed): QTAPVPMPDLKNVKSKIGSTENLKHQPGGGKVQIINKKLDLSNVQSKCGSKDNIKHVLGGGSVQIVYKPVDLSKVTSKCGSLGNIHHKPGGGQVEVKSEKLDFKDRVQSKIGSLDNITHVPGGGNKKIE
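Recombinant human tau K18 fragment […] carrying P301L, 15 uM unlabeled plus 0.24 uM Alexa 594-labeled, was fibrillized with 20 uM heparin in 100 mM sodium acetate pH 7 for 6 hr at 37 C; 30 uM ThT fluorescence read after 1 hr.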
Sfp PPTase inh – blocks B. subtilis Sfp PPTase activity; Q9F4F7; Biochemical Sfp PPTase activity, qHTS; hit rate 3.5% among 310,000; Potency, µM, without a hit: largest response in the series, negative = inhibition, actives largely listed as inhibitors; AID 1490;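 further: the enzyme is Sfp with the accession as filed and its product quenches rhodamine fluorescence; potency means the concentration at half of the fitted maximal effect; 0% = enzyme reaction without inhibitor and -100% = no enzyme wells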
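Fluorescence-quenching assay with 15 nM Sfp, 5 uM rhodamine-CoA and 12.5 uM BHQ-2-labelled ybbR peptide in pH 7.6 Hepes/MgCl2 buffer. Enzyme was pre-incubated with compound for 15 min at room temperature. Rate was taken from the 30-min fluorescence change (525/598 nm).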
FBPA coupling cs – counter-screen for Giardia aldolase inhibitors: coupling enzyme system; coupling enzyme system counterscreen, AmpLite Red fluorescence; activity change, negative = inhibition, % at 58.2 µM, hits read low; hit rate 0.67% among 290,000; in the data active means activity change below about -30%
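Fluorescence at 525 nm excitation and 598 nm emission measured inhibition of the coupled detection system without aldolase. Compounds (at 57.5 uM final) were preincubated 10 min at room temperature with coupling enzyme reagent before a 20 min substrate/AmpLite Red step.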
Tau fibril FP – inhibitors of human tau fibril formation; AID 1468; P10636; Potency, µM (highest dose often 57.7 µM), inactives show at the highest dose activity, negative = inhibition, usual class: inhibitors; K18 P301L tau heparin fibrillization, Alexa594 FP, 6 h; hit rate 0.39% among 280,000; further: potency means the concentration at half of the fitted maximal effect; nearly all actives have a fitted effect of over 55% in size
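Recombinant K18 P301L […], labeled with Alexa 594 at 0.24 uM over 15 uM unlabeled; heparin inducer 20 uM final; 37 C, 6 hr; FP endpoint.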
KDM4E inh – blocks human JMJD2E demethylase activity; JMJD2E catalytic domain, FDH-coupled NADH fluorescence (FDH is formaldehyde dehydrogenase); B2RXH2; Potency, µM (highest dose often 57.1 µM), inactives show at the highest dose activity change, negative = inhibition, hits mostly inhibitors; hit rate 1.6% among 230,000; active means well fitted inhibition curve with a large enough effect, not every such curve was filed as active; inconclusive means small, poorly fitted or top-dose-only effect, or another doubt; inactive means no such curve, though single readings can be large or run the other way;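 further: potency means the concentration at half of the fitted maximal effect; 0% = wells with enzyme and -100% = buffer wells without enzyme; nearly all actives have a fitted effect of over 50% in size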
Target sequence (B2RXH2 1-337 limits assumed): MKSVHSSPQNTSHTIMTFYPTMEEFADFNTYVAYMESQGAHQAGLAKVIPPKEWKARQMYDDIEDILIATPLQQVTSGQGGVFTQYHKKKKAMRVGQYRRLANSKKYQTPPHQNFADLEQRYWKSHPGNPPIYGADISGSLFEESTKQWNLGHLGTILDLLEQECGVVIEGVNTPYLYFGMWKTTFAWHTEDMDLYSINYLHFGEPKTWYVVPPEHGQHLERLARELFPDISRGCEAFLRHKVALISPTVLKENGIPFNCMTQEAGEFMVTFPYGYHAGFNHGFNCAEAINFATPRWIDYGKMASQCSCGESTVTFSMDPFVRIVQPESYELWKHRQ
Tau fluor counter – counter-screen for tau fibril formation inhibitors. AID 1463. hit rate 0.93% among 280,000. tau K18 P301L (four-repeat tau fragment) Alexa594 fluorescence, heparin fibrillization. Potency, µM (series often up to 57.7 µM), for the others: top-dose activity change, negative = decrease; further: potency means the concentration at half of the fitted maximal effect; nearly all actives have a fitted effect of over 55% in size
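Human K18 P301L tau (15 uM unlabeled plus 0.24 uM Alexa 594-labeled, final) in 100 mM sodium acetate pH 7 was mixed with compound and 20 uM heparin and incubated 6 hr at 37 C.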
Numbers without * were called inactive; u = inconclusive; x = no result given; [ ] = another dose, or the depositor's remark. Unless noted, the call rests on the fitted dose curve; in most records, active means well fitted curve in the direction sought with a large enough effect; inconclusive means small, poorly fitted or top-dose-only effect, or another doubt; inactive means no such curve, though single readings can be large; an effect the other way counts as inactive or inconclusive. Unless noted, on the % scale 0 is the no-effect control and ±100 the full control effect.

SMILES	Tau fibril ThT	Sfp PPTase inh	FBPA coupling cs	Tau fibril FP	KDM4E inh	Tau fluor counter
CCc1ccccc1NC(=O)c1ccc2c(c1)nnn2C1CCCC1	u	x	x	3.8%	x	-18.6%
Fc1cccc(/C=C2\CCCC3=C2NC(=S)NC3c2cccc(F)c2)c1 (stereo not given)	u	u	0.1	-0.3%	-7.5%	-12.4%
COC(=O)C/C=C\[C@@H](C)[C@@H](/C=N\O[C@@H]1O[C@H](COC(C)=O)[C@@H](OC(C)=O)[C@H](OC(C)=O)[C@H]1OC(C)=O)NS(=O)(=O)c1ccc(C)cc1	-7.9%[11.5 µM]	-0.4%	-2.0	-4.6%[11.6 µM]	x	-12.3%[11.6 µM]
Oc1ccc(O)c(Cc2nc3ccccc3[nH]2)c1	u	35.5µM*	-2.9	-6.3%	-26.3%	u
C=CCn1c(=NC(=O)c2ccc(S(=O)(=O)N3CCc4ccccc4C3)cc2)sc2cc(S(N)(=O)=O)ccc21	-4.1%	7.5%	-1.7	u	u	-19.5%
COc1ccc(NC(=O)CSc2nc3c(c(-c4cccs4)c2C#N)CN(C)CC3)cc1OC	25.1µM*	-19.0%	-11.9	u	-7.7%	25.1µM*[quencher]
CCn1c(=O)c([N+](=O)[O-])c(NCC(O)c2ccccc2)c2ccccc21 (stereo not given)	u	7.7%	1.1	-0.9%	-6.3%	-14.3%
CCCN1CCC(=O)N(CCSc2ccc(Br)cc2)CC1	x	5.3%	0.2	x	x	x
COc1ccc(C(=O)c2no[n+]([O-])c2C(=O)c2ccc(OC)cc2)cc1	17.8µM*	-12.6%	-1.1	u	0.1%	-28.2%
O=C(c1ccc(F)cc1)N1CCCCC(S(=O)(=O)c2ccccc2)C1=O (stereo not given)	-7.6%	79.4µM*	-2.0	4.2%	3.5%	-6.3%
CCCCN1Cc2c(nc3cc(-c4ccco4)[nH]n3c2=O)C1=O	u	10µM*	5.6	-3.2%	u	-1.3%
O=C(NNc1nc(=O)c2cccnc2s1)c1ccccc1O	u	19.8%	0.0	4.3%	14.1µM*	-13.4%
COc1cc(C2c3c([nH]c(=O)[nH]c3=O)Nc3ccc4ccccc4c32)cc(OC)c1OC (stereo not given)	-16.2%	56.2µM*	-4.1	0.5%	u	u
COc1ccc(-c2coc3cc(OC)cc(O)c3c2=O)cc1	-23.8%	11.7%	x	0.2%	-0.5%	-9.6%
O=C(CSc1ncnc2scc(-c3ccc(Cl)cc3)c12)NCc1ccc2c(c1)OCO2	-3.2%	7.5%	-33.1*	6.3%	6.6%	-10.4%
NC(=O)COc1c(-c2ccco2)oc2ccccc2c1=O	6.8%	89.1µM*	-25.3	8.5%	-23.5%	6.9%
COc1ccc(OC)c(Nc2nc3ccccc3n3c(C)nnc23)c1	-6.3%	x	x	5.1%	x	-0.4%
COc1ccc(NC(=O)Cn2nnc(-c3ccccc3NS(=O)(=O)c3ccccc3)n2)cc1	13.5%	28.9%	-14.2	15.8µM*	-2.3%	u
CC(=O)c1ccc(NS(=O)(=O)c2ccc3[nH]c4c(c3c2)CCCCCC4)cc1	5.9%	x	x	u	x	10µM*[quencher]
O=c1c2c([nH]c3ccc(Br)cc13)CCCC2	-1.8%	8.8%	1.8	1.3%	2.8%	1.2%
CCc1ccccc1NS(=O)(=O)c1ccc2[nH]cc(C(=O)NC3CCCC3)c(=O)c2c1	6.5%	17.9%	1.0	12.6µM*	-6.3%	u
COC(=O)c1sccc1S(=O)(=O)N(CC(=O)Nc1cccc(C)c1C)c1ccc(C)c(C)c1	1.4%	x	x	4.3%	x	-12.4%
C=C1CCN(C(C)C(=O)OCc2cccc(C)c2)S(=O)(=O)c2ccccc21 (stereo not given)	x	-0.3%	-0.9	x	x	x
CNc1nc(-c2ccccc2)[n+](-c2ccc(C)cc2)s1	0.0%	3.16µM*	-0.4	3.8%	-2.6%	-1.0%
CCc1ccccc1NC(=O)C(=O)NCCCN1CCOCC1	0.8%	x	x	-4.5%	x	0.2%
SMILES	Tau fibril ThT	Sfp PPTase inh	FBPA coupling cs	Tau fibril FP	KDM4E inh	Tau fluor counter
CN(C)c1ccc(-c2cc(NCc3cccnc3)ncn2)cc1	u	-2.7%	-1.7	-0.6%	u	-21.0%
COc1ccc2sc(C)[n+](C)c2c1	u	44.7µM*	0.0	-19.7%	20µM*	-8.7%
CCN(CC)C(=O)c1sc(NC(=O)c2nc3ncccn3n2)c(C(=O)OC)c1C	-2.8%	x	x	-10.6%	x	-5.4%
CC(=O)N1c2ccc(S(=O)(=O)N3CCN(c4ccc(C)cc4C)CC3)cc2CC1C (stereo not given)	-3.1%	x	x	5.1%	x	-10.8%
CCOc1ccc(CN2CCN(S(=O)(=O)c3ccc(Cl)cc3)CC2)cc1	-9.1%	x	x	-4.2%	x	-17.7%
COc1ccc(CNC(=O)c2cc3c(=O)n(C)c4ccccc4c3n2C)c(OC)c1	-17.5%	x	x	13.1%	x	-5.5%
COc1ccc(-c2ccc(C(c3c(C)[nH][nH]c3=O)c3c(C)[nH][nH]c3=O)o2)c([N+](=O)[O-])c1	7.94µM*	20µM*	-49.4*	u	37.8%	-18.6%
CSCC[C@H](NC(=O)[C@H](CC(C)C)NC(=O)CNC(=O)[C@H](Cc1ccc(O)cc1)NC(=O)[C@H](Cc1ccccc1)NC(=O)[C@H](CCC(N)=O)NC(=O)[C@H](CCC(N)=O)NC(=O)[C@@H]1CCCN1C(=O)[C@H](CCCCN)NC(=O)[C@@H]1CCCN1C(=O)[C@@H](N)CCCN=C(N)N)C(N)=O	x	-1.5%	3.8	x	x	x
O=C1N=c2ccccc2=C1c1sc(NS(=O)(=O)c2ccccc2)nc1O	7.08µM*	2.6%	1.1	5.0%	3.0%	u
Cc1cc(NS(=O)(=O)c2ccc(Nc3nc(-c4sc(NC(=O)c5ccccc5)nc4C)cs3)cc2)no1	20µM*	u	12.3	10.6%	u	15.8µM*[quencher]
O=c1c2ccccc2nc(/C=C/c2cccnc2)n1CCc1ccccc1	x	-9.8%	-1.6	8.2%[11.6 µM]	15.8µM*	u
COC(=O)/C=C1/SC(=NC(=O)c2ccccc2)NC1=O	-13.2%	28.2µM*	4.5	2.2%	1.9%	-4.2%
Cc1c(C(=O)NC(C)C)oc2c1-c1[nH]ncc1CC2	u	4.2%	-38.8*	-0.3%	u	-7.6%
CCN(CC)c1ccc(/C=C2\C(=O)N(c3nnc(C)c(=O)[nH]3)N=C2C)cc1	7.94µM*	10µM*	-7.9	u	u	5.7%
O=C(CCNc1ccc(Br)cc1)c1cccc([N+](=O)[O-])c1	u	4.7%	-1.0	u	-9.3%	28.2µM*[quencher]
Cc1ccc(-n2nc(CO)c(C(=O)NCCCc3ccccc3)n2)cc1C	3.7%	x	x	-1.4%	x	-2.0%
C(=C\c1ccco1)/C1=NN(c2ccccc2)C(c2ccco2)C1 (stereo not given)	u	28.2µM*	-1.5	-1.3%	u	u
O=C(Oc1ccc(NC2=C(Cl)C(=O)c3ccccc3C2=O)cc1)c1ccc([N+](=O)[O-])cc1	3.16µM*	-3.7%	-15.6	u	9.5%	2.82µM*[quencher]
C/C(=N\NC(=O)c1ccccn1)c1ccc(C(=O)O)s1	-4.2%	12.6µM*	-4.7	-4.6%	-1.5%	-7.9%
O=C(CN1CCCC1)N/N=C/c1c(O)ccc2ccccc12	x	2.4%	-7.8	x	x	x
CC1(C)Cc2c(sc(NC(=O)COc3ccc(Cl)cc3Cl)c2C(N)=O)C(C)(C)N1	x	-13.2%	x	x	x	x
